Tau filament bind = qHTS Assay for Tau Filament Binding. Potency, µM (series often up to 57.1 µM), for inactives: at the highest dose activity change, negative = inhibition. actives 2% (n = 71,000). Microtubule-associated protein tau (Homo sapiens), P10636. recombinant tau filaments, thioflavin S fluorescence, 15 h; filaments grown with octadecylsulfate alongside compound;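 note: % is set by controls: 0 for no effect and ±100 for the full control effect; actives lower thioflavin S fluorescence by blocking filaments or displacing dye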
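ThS-based fibril read: tau 1 uM final, inducer ODS 30 uM final, 37 C for 15 h, ex 450/em 510 nm.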
CRE Fsk mod = Cell signaling CRE-BLA (Fsk stim). CHO CRE-bla reporter (cAMP response element driving beta-lactamase), forskolin EC10, beta-lactamase ratio. Potency, µM (series often up to 38.2 µM), inactives show top-dose activity change, negative = inhibition, most hits filed as activators. actives 2.5% (n = 71,000); active = well fitted activation curve with a large enough effect in the signal ratio, with a control signal flat, not every such curve was filed as active; inconclusive = small, poorly fitted or top-dose-only effect, or effect the other way, or a change in a side signal; the % refers to the signal ratio; note: % of control where 0% means no effect
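Using CellSensor CRE-bla CHO cells in Opti-MEM with 0.5% dialyzed FBS, compounds were titrated with EC10 NKH 477 for 3 h at 37 °C. CCF4 ratio (460/530 nm) gave %Activity; AC50 derived.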
HEK293 cAMP ctrl = qHTS Assay for Agonists of the Thyroid Stimulating Hormone Receptor: Activators of Intracellular cAMP Concentrations in Parental HEK 293. parental HEK293 CNG cAMP sensor, membrane potential fluorescence. Potency, µM (doses to about 57.1 µM), for inactives: at the top dose activation, usual class: activators. actives 2.5% (n = 73,000). AID 938, 2007; note: % of control where 0% means no effect; nearly all actives have a fitted effect of over 55% in size
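Counterscreen for endogenous-receptor signalling: CNG-channel HEK 293 cells report cAMP rise by membrane depolarization. After 60 min dye equilibration with 100 uM RO 20-1724, compounds incubated 30 min before bottom-read fluorescence at 590 nm.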
ERK AVP block = qHTS Assay for Inhibitors of the ERK Signaling Pathway using a Homogeneous Screening Assay; HEK293-V1b, vasopressin-stimulated pERK AlphaScreen; Potency, µM (top dose mostly 57.5 µM), for the others: at the highest dose activity, negative = inhibition, hits mostly inhibitors; actives 0.99% (n = 72,000); AID 995, 2007; note: % is set by controls: 0 for no effect and ±100 for the full control effect; nearly all actives have a fitted effect of over 55% in size
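HEK293 cells stably expressing V1b receptor, preincubated 30 min at 37 °C with compound, then stimulated 5 min with 25 nM vasopressin. Phospho-ERK by AlphaScreen SureFire after 5 h RT; normalized to DMSO and vasopressin; AC50 by Hill fit.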
TSHR ag = qHTS Assay for Agonists of the Thyroid Stimulating Hormone Receptor; HEK293-CNG-TSHR cells (CNG channel as cAMP sensor), membrane potential dye, cAMP; Potency, µM (titrated, usually from 57.1 µM), for the others: at the top dose activation, most hits filed as activators; actives 0.48% (n = 73,000); AID 926, 2007; active = well fitted activation curve with a large enough effect in the main read-out, with a control signal flat, not every such curve was filed as active; inconclusive = small, poorly fitted or top-dose-only effect, or a change in a side signal; inactive = no such curve, though single readings can be large or run the other way; % of control where 0% means no effect;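 note: the control signal comes from parental cells without the receptor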
Target sequence (P16473 whole entry, looked up): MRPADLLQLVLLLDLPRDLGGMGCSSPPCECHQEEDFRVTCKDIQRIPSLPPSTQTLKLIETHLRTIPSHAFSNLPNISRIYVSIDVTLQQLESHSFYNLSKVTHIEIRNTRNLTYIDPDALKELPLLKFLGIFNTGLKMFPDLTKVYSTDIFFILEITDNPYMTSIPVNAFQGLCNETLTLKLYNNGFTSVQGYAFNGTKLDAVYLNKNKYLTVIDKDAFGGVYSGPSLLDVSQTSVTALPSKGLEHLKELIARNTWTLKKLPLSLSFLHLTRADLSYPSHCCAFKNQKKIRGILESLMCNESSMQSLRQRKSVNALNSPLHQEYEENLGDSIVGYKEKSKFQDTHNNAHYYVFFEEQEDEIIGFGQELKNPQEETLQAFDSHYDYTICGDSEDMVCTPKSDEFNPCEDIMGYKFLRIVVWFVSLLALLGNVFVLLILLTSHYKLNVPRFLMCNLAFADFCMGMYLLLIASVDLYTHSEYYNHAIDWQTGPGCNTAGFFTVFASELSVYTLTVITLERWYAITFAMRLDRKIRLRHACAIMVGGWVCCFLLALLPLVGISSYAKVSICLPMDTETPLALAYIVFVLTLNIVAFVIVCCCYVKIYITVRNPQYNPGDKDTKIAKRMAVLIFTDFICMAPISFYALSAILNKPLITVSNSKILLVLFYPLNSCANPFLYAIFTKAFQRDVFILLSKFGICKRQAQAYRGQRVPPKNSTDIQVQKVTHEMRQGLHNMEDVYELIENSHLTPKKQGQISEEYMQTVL
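cAMP rise detected as CNG-channel membrane depolarization by fluorescent dye (emission 590 nm), 30 min after compound, following 60 min dye loading containing 100 uM RO 20-1724 at room temperature. Cells: TSHR/CNG HEK 293, with parental CNG HEK 293 as control.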
Numbers without * were called inactive; [ ] = dose if it differs, or a comment. An excerpt weighted towards active compounds, which were near 7.6% of everything screened. Unless noted, calls come from the whole dose curve; as a rule, active = well fitted curve in the direction sought with a large enough effect; inconclusive = small, poorly fitted or top-dose-only effect, or another doubt; inactive = no such curve, though single readings can be large; an effect the other way counts as inactive or inconclusive. Potency is the fitted concentration of half-maximal effect.

Screening COc1cc(Sc2ccc(C)cc2)c(OC)cc1N returned Tau filament bind 25.1µM*, CRE Fsk mod -2.0%, HEK293 cAMP ctrl 6.0%, ERK AVP block inconclusive and TSHR ag -8.5%.
O=C(NC1CCCC1)C(c1ccncc1)N(Cc1cccs1)C(=O)c1csnn1 (stereo not given) was read as Tau filament bind -2.3%, CRE Fsk mod -11.0%, HEK293 cAMP ctrl inconclusive, ERK AVP block -0.7% and TSHR ag inconclusive.
For COCCn1c(=O)c(-c2cccs2)nc2cnc(Oc3ccc(OC)cc3)nc21 the results were Tau filament bind inconclusive, CRE Fsk mod 10µM*, HEK293 cAMP ctrl 9.6%, ERK AVP block 4.4% and TSHR ag 3.8%.
Cc1ccc(N(Cc2ccco2)C(=O)c2cccc(S(=O)(=O)N(C)C)c2)cc1 was read as Tau filament bind 1.3%, CRE Fsk mod inconclusive, HEK293 cAMP ctrl 20.1%, ERK AVP block -7.7% and TSHR ag 20µM*.
COc1cc(-c2nnc(SCc3c(F)cccc3Cl)o2)cc(OC)c1OC was read as Tau filament bind 43.7%, CRE Fsk mod inconclusive, HEK293 cAMP ctrl 31.6µM*, ERK AVP block 13.6% and TSHR ag inconclusive.
CCC(=O)[C@]12O[C@@]3(C4C(=O)OCCC41)N(CC)C(C)=C(C(=O)OC)C(c1ccccc1)N3C2=O (stereo not given in full) was read as HEK293 cAMP ctrl -10.6%[11.4 µM], ERK AVP block -6.6%[11.5 µM] and TSHR ag -3.9%[11.4 µM].
`CO[C@@H]1COC(=O)C/C=C\[C@@H](C)[C@H](OC)COC(=O)[C@H](COCc2ccccc2)NC(=O)C/C=C\[C@H]1C` gave HEK293 cAMP ctrl 0.7%[11.4 µM], ERK AVP block -6.0%[11.5 µM] and TSHR ag 1.6%[11.4 µM].
For CC(=O)Nc1ccc2c(c1)/C(=C/c1ccc([N+](C)(C)C)cc1)c1ccccc1-2 the results were Tau filament bind 3.16µM*, CRE Fsk mod 6.4%[7.6 µM], HEK293 cAMP ctrl -2.4%[11.4 µM], ERK AVP block 10.9%[11.5 µM] and TSHR ag -3.9%[11.4 µM].
Screening COc1ccc(OC2C=CC(C#Cc3ccc(F)cc3F)OC2CO)cc1 (stereo not given) returned HEK293 cAMP ctrl inconclusive, ERK AVP block -4.4%[11.5 µM] and TSHR ag inconclusive.
Screening CCCCC#Cc1nc(N)c2ncn([C@@H]3O[C@@H](C(=O)NCC)[C@H](O)[C@@H]3O)c2n1 returned Tau filament bind -3.0%, CRE Fsk mod 27.2%, HEK293 cAMP ctrl 2µM*, ERK AVP block inconclusive and TSHR ag inconclusive.
Screening COC(=O)c1ccc(Cn2cnc3c(cnn3-c3ccc(C)c(C)c3)c2=O)o1 returned Tau filament bind 7.2%, CRE Fsk mod inconclusive, HEK293 cAMP ctrl 3.16µM*, ERK AVP block inconclusive and TSHR ag inconclusive.
For Nc1ccc(-c2nc3ccc(-c4nc5ccccc5o4)cc3[nH]2)cc1 the results were Tau filament bind 53.3%, CRE Fsk mod 12.6µM*, HEK293 cAMP ctrl -12.2%, ERK AVP block 16.0% and TSHR ag -14.7%.
`O=C(c1ccco1)N1CCN(c2nc(C3CC3)nc3sc4c(c23)CCCC4)CC1` gave Tau filament bind 55.5%, CRE Fsk mod inconclusive, HEK293 cAMP ctrl inconclusive, ERK AVP block 7.2% and TSHR ag inconclusive.
For CN(C)/N=N\c1nc[nH]c1C(N)=O the results were Tau filament bind 0.4%[25.6 µM], CRE Fsk mod -1.1%[17.1 µM], HEK293 cAMP ctrl inconclusive, ERK AVP block -3.4%[25.7 µM] and TSHR ag inconclusive.
`COc1ccc(OC)c(C2CC(=O)N3CN(c4ccccc4)CSC3=C2C#N)c1` (stereo not given) gave Tau filament bind -14.9%, CRE Fsk mod 6.0%, HEK293 cAMP ctrl 8.9%, ERK AVP block -15.1% and TSHR ag -13.0%.
For COc1ccccc1NC(=O)c1ccc(-c2ccccc2F)o1 the results were Tau filament bind 63.4%, CRE Fsk mod inconclusive, HEK293 cAMP ctrl 25.1µM*, ERK AVP block -3.8% and TSHR ag inconclusive.
Screening COc1ccccc1NC(=O)CSc1nc2nc(C)cc(C)c2c(=O)[nH]1 returned Tau filament bind -2.1%, CRE Fsk mod 10µM*, HEK293 cAMP ctrl -8.7%, ERK AVP block -12.3% and TSHR ag 4.2%.
COc1c(-c2coc3cc4c(cc3c2=O)CC(OC(C)=O)C(C)(C)O4)ccc2c1C=CC(C)(C)O2 (stereo not given) was read as ERK AVP block 15.8µM*.
`CCN(CC)S(=O)(=O)c1ccc2c(c1)nc(SCc1nc3ccsc3c(=O)[nH]1)n2CC` gave Tau filament bind -7.2%, CRE Fsk mod 5.01µM*, HEK293 cAMP ctrl inconclusive, ERK AVP block inconclusive and TSHR ag inconclusive.
Screening O=C(O)C1CC(=O)N(Cc2ccccc2)C1 (stereo not given) returned Tau filament bind 1.0%, CRE Fsk mod inconclusive, HEK293 cAMP ctrl 0.6%, ERK AVP block -13.2% and TSHR ag -0.7%.
`N#CC(C#N)=C(N)/C(C#N)=C/c1ccc(O)cc1` gave Tau filament bind -9.5%, CRE Fsk mod -6.0%, HEK293 cAMP ctrl -7.5% and ERK AVP block 12.6µM*.
Screening COc1ccccc1Nc1nc(N)nc(-c2cc3ccccc3o2)n1 returned Tau filament bind 51.1%, CRE Fsk mod -4.2%, HEK293 cAMP ctrl 7.3%, ERK AVP block -4.2% and TSHR ag 17.4%.
For Cc1ccccc1-c1ccc2ncnc(NC3CC3)c2c1 the results were Tau filament bind 19.9%, CRE Fsk mod inconclusive, HEK293 cAMP ctrl inconclusive, ERK AVP block 1.7% and TSHR ag inconclusive.
Screening CCn1cc(C(=O)NCc2ccc(C)o2)c2cc(OC)c(OC)cc2c1=O returned Tau filament bind 5.9%, CRE Fsk mod 2.51µM*, HEK293 cAMP ctrl -6.2%, ERK AVP block 16.1% and TSHR ag 1.2%[11.4 µM].
Screening CC(=O)c1c(C)n(-c2ccccc2)c2ccc(O)cc12 returned Tau filament bind -3.8%, CRE Fsk mod -2.6%, HEK293 cAMP ctrl 8.5%, ERK AVP block -0.3% and TSHR ag 8.2%.
Cc1noc(C)c1-c1cncnc1N1CCN(C)CC1 was read as Tau filament bind 0.8%, CRE Fsk mod -0.2%, HEK293 cAMP ctrl 1.0%, ERK AVP block -5.4% and TSHR ag 2.5%.
Screening CCc1nnc(NC(=O)CSc2nnc(-c3ccoc3C)n2-c2ccc(C)cc2)s1 returned Tau filament bind -8.3%, CRE Fsk mod inconclusive, HEK293 cAMP ctrl 22.0%, ERK AVP block -16.5% and TSHR ag 15.8µM*.
CC(=O)OC[C@@H]1O[C@H](CCO/N=C(\C)CCC(=O)OC[C@@H]2O[C@H](C#Cc3ccccc3)C=C[C@@H]2Oc2ccc(C)cc2)C=C[C@@H]1OC(C)=O was read as HEK293 cAMP ctrl -2.1%[11.4 µM], ERK AVP block 4.0%[11.5 µM] and TSHR ag 2.8%[11.4 µM].
For Cc1cc2c(nc1C)CCCCN2C[C@H](C)O/N=C1/[C@H]2O[C@@H]2[C@@H](O)[C@H]2[C@H]1CCn1c(=O)n(-c3ccccc3)c(=O)n12 the results were HEK293 cAMP ctrl 3.3%[11.4 µM], ERK AVP block 1.0%[11.5 µM] and TSHR ag 6.4%[11.4 µM].

High-throughput results deposited in PubChem by National Center for Advancing Translational Sciences (NCATS).
